According to PubChem BioAssay (NCI):
About 83,000 compounds went through this panel and 20% of them were active in at least one assay; those are over-represented in the sample as a whole.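 Treatment: one concentration, 48 hours, 96-well format. Scoring: percent growth, with anything below 10 considered active.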 Unmarked numbers belong to inactive results. Active and inactive are the calls of the source.

Tested on: MDA-MB-468 breast
Experiment: NCI-60 one-dose screen, 48 h (100 = growth as untreated, 0 = no growth, -100 = all killed)
Settings: 10 µM unless noted

SMILES | growth
CNCCNc1nc2ccccc2c2c(=O)c3cc(F)ccc3sc12 | 51.6%
Cn1cc(-c2nonc2-c2c[nH]c3ccc(F)cc23)c2cc(Br)ccc21 | 58.7%
Cc1cccc(-c2nnc(SCC(=O)Nc3ncc(Cc4ccccc4)s3)n2N2C(=O)CSC2=S)c1 | 62.1%
BrCCCOc1ccc(Oc2ccc(OCCCBr)cc2)cc1 | 97.5%
COC(=O)C(Cc1ccccc1)NC(=O)NC(=O)NC(=O)CI (centres undefined) | 82.8%
Clc1nc(-c2ccccn2)nc2sc3c(c12)CCCCCC3 | -84.3% (active)
CCC(C)/C(=C\C#N)NCCCN/C(=C/C#N)C(C)CC (centres undefined) | 108%
COc1cc(C(=O)c2c(N)ncn2-c2ccccc2)cc(OC)c1OC | 76%
NC(N)=Nc1ccc(S(=O)(=O)O)cc1 | 114%
CO[C@]12C=C/C(=C(/C(=O)OCc3cccnc3)C(=O)CCCCCCCC[C@]3(OC)C=C/C(=C(/C(=O)OCc4cccnc4)C(=O)CCCCCCCC1)O3)O2 | -50.5% (active)
CC(CCc1ccc(Cl)c(Cl)c1)NCc1ccc(C(C)(C)C)cc1 (centres undefined) | 30.8%
NC(=O)c1cccc(-n2ccc3cc(NC(=O)Nc4ccc(Cl)c(C(F)(F)F)c4)ccc32)n1 | 47%
COC(=O)/C=C1/SC(=Nc2cccc(Cl)c2)N(CCc2c[nH]c3ccc(O)cc23)C1=O | 24.7%
Nc1c(C(=O)Nc2ccncc2)sc2nc3c(cc12)CCCCCC3 | 87.8%
CCN(CC)CCCC(C)N/C(=C1\C(=O)NC(=O)\C1=C(/NC(C)CCCN(CC)CC)c1cccc(OC)c1)c1cccc(OC)c1 (centres undefined) | -42.6% (active)
Cc1nc2ncccc2nc1Nc1ccc(S(=O)(=O)Nc2cncs2)cc1 | 97.7%
CCN1CCCC(N2c3ccccc3Sc3ccccc32)C1 (centres undefined) | 116%
O=C(/C=C\c1cccc([N+](=O)[O-])c1)c1ccccc1 | -13.8% (active)
CCOC(=O)C(=Cc1cccc(C#N)c1)C(=O)OCC | 43%
O=C(Cn1c2ccccc2c2ccncc21)N/N=C/c1cc(O)c(O)c(O)c1 | 111%

SMILES | growth
C#Cc1cccc(NC(=O)Nc2ccccc2NC(=O)CCl)c1 | -45.2% [8.25 µM] (active)
CCOC(=O)COc1c(C)cc(SSc2cc(C)c(OCC(=O)OCC)c(C)c2)cc1C | 109%
O=C(N/N=C\c1ccc(Cl)cc1)c1ccc2nc(-c3ccc(Br)cc3)[nH]c2c1 | -34.9% (active)
COc1cc(-c2cc3ncccc3c3nc(N)c4cccnc4c23)cc(OC)c1OC | -3.2% (active)
c1ccc2nc(Cn3c[n+](Cc4ccc5ccccc5n4)c4ccccc43)ccc2c1 | -19.3% (active)
COc1ccc(/C=C/C(=O)c2ccc(NC(=O)CSc3nnc(-c4ccc(OC)c(OC)c4)n3-c3ccccc3)cc2)cc1 | 60.2%
c1ccc(CCn2nnc3c(Nc4ccc(N5CCOCC5)cc4)ncnc32)cc1 | 76%
CCN(CC)CCCC(C)Nc1c2ccc(Cl)cc2nc2ccc(OC)cc12 (centres undefined) | -63.3% (active)
Nc1ncnc2[nH]c(=O)[nH]c12 | 97.8%
NC(=O)c1cc(I)ccc1NC(=O)/C=C/c1ccccc1Cl | 17.3%
C#CCOc1cccc(Nc2ncnc3cc(NC(=O)CCl)ccc23)c1 | -52.5% (active)
NC(=O)c1ccc(-c2c3ccccc3cc3c2ccc2ccccc23)cc1 | -11.3% (active)
Cc1c(C)c2c(c(C)c1NC(=O)CCCCCCC(=O)O)CCC(C)(CCCC(C)CCCC(C)CCCC(C)C)O2 (centres undefined) | 90.1%
C=C1C(=O)O[C@H]2[C@H]1CC/C(COC(=O)NCc1cc[nH]c1)=C\CC[C@@]1(C)O[C@@H]21 | 16.8%
Cc1cccc(N=Cc2ccccc2O)c1C | 103%
COC(=O)/C=C1/SC(=Nc2ccc(C(F)(F)F)cc2)N(CCc2c[nH]c3ccc(O)cc23)C1=O | 8.44% (active)
COC(=O)C1NC(=S)N(c2ccc(Cl)cc2)C1/C=C/c1ccccc1 (centres undefined) | 108%
O=C1Cc2ccccc2C(=O)N1 | 45.8%
CC(C)CN1CC(C(=O)Nc2ccc3c(c2)-c2ccccc2C3)CC1=O (centres undefined) | 60.5% [50 µM]
